Screening results from PubChem.
BioA inh: inhibitors of Mycobacterium tuberculosis BioA enzyme. 360,000 tested, 0.096% active. purified M. tuberculosis BioA enzyme, plate reader. inhibition, % at 9.99 µM. AID 602481; in the data active means inhibition above about 40%; inconclusive means no clear call, values can overlap the other calls
GDH-TPI counter: inhibits GDH-TPI coupling enzymes, artifact for Mtb FBA screen | inhibition, % at 4.8 µM | AID 588335 | GDH-TPI coupled enzyme counterscreen, NADH absorbance | 360,000 tested, 1.2% active; in the data active means inhibition above about 30%;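 further: 0% = DMSO wells and 100% = wells lacking the enzyme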
FadD28 FP inh: M. tuberculosis FadD28 bisubstrate binding inhibition. FadD28 bisubstrate probe binding, fluorescence polarization. inhibition, % at 12.5 µM. 360,000 tested, 0.22% active; in the data active means inhibition above about 8.5%, passing the limit was not always enough; inconclusive means no clear call, values can overlap the other calls
Mtb FBA inh: inhibitors of M. tuberculosis fructose-bisphosphate aldolase. AID 588726. 360,000 tested, 2.3% active. purified M. tuberculosis FBA, fluorescence read-out. P9WQA3. inhibition, % at 1 µM; in the data active means inhibition above about 27%;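 further: 0% = vehicle and 100% = reference inhibitor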
Target sequence (P9WQA3 whole entry, looked up): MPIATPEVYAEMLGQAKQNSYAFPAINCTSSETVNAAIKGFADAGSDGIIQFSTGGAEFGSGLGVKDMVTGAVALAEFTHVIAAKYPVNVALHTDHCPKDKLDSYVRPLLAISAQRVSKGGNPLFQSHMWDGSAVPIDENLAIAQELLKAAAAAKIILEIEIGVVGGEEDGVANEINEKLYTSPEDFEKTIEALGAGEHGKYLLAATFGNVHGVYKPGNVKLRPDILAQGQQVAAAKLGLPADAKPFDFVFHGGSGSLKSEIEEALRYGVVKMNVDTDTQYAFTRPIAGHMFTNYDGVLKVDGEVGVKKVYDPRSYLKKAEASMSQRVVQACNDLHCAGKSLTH
SARS 3CLpro inh: SARS-CoV 3CLpro protease inhibition; recombinant SARS-CoV 3CLpro, quenched FRET peptide cleavage; P0C6X7; inhibition, % at 6 µM; 290,000 tested, 0.14% active; AID 1706; in the data active means inhibition above about 12%
The depositor's hits bear a star; ? = inconclusive; . = not tested or not shown; + = active, no number. An excerpt weighted towards active compounds, which were near 3.1% of everything screened.

SMILES	BioA inh	GDH-TPI counter	FadD28 FP inh	Mtb FBA inh	SARS 3CLpro inh
COCCNC(=S)NCCCNc1nc2cc3c(cc2cc1C#N)OCO3	-0.7	5.3	-1.2	180.2*	0.6
CCc1noc(C)c1C(=O)NNC(=O)COc1ccc(C)cc1	.	5.8	20.2*	0.2	.
N#Cc1ccc(-c2ccc3c(c2)[C@H]2[C@H](CCN2C(=O)c2ccccc2F)[C@@H](CO)N3)cc1	2.6	.	.	.	.
Cc1cc(=O)oc2cc(NC(=O)C3CCCC3)ccc12	-0.6	12.6	-2.1	155.4*	0.4
C=CCN1C(=O)C(CC(=O)O)S/C1=N/N=C/c1ccc(N(CC)CC)cc1 (configuration not stated)	1.2	34.5*	1.1	23.1	.
C[C@@H]1CN([C@H](C)CO)C(=O)c2cccc(NS(=O)(=O)c3ccc(F)cc3)c2O[C@H]1CN(C)S(=O)(=O)c1ccc(F)cc1	-1.7	.	.	.	.
COc1ccc(NS(=O)(=O)c2cccc(N3CC(O)=C(c4ccccc4)C3=N)c2)cc1	.	5.5	-0.9	0.9	-1.8
COc1ccc([Si](C)(C)[C@H]2[C@H](CCn3cc(CCO)nn3)O[C@@]3(C(=O)N(C)c4c(Br)cc(C)cc43)[C@@H]2C)cc1	1.1	.	.	.	.
CC(=O)NC1(c2nnnn2CCOC(=O)Nc2ccc(Cl)cc2)CCCC1	.	-1.6	-3.2	3.9	-6.0
COCCCNC(=O)/C(C#N)=C/c1c(N2CCN(c3ccc(OC)cc3)CC2)nc2c(C)cccn2c1=O	-1.2	9.2	-1.7	8.9	-4.1
Cc1ccccc1NC(=O)Cn1c(C)nc2ccc(NC(=O)C3CC3)cc2c1=O	-1.3	4.1	-0.3	-1.3	-1.1
COc1ccc(/C(C#N)=C/c2ccccn2)cc1	1.4	31.9*	-5.3	24.4	1.3
COCCNC(=O)/C(C#N)=C\c1ccc(CNC(=O)C(=O)Nc2ccc(C)c(C)c2)o1	.	21.7	-2.9	-0.7	3.8
Cc1noc(C)c1NC(=O)Nc1ccc2c(c1)C(=O)N(C)[C@H]1CC[C@H](CC(=O)Nc3ccccc3F)O[C@@H]1CO2	-0.4	.	.	.	.
Cc1cc(C(=O)Nc2ccc3c(c2)C(=O)N(C)[C@H]2CC[C@@H](CC(=O)N[C@@H](C)c4ccccc4)O[C@H]2CO3)no1	8.5	.	.	.	.
CCCN1C[C@@H](C)[C@@H](OC)CN(C)C(=O)c2ccc(NC(=O)C3CCOCC3)cc2OC[C@@H]1C	0.0	.	.	.	.
N#C/C(=C/c1ccc(CNC(=O)C(=O)Nc2cc(Cl)cc(Cl)c2)o1)C(=O)NCc1cccnc1	.	-3.6	-0.9	0.4	-3.2
C[C@@H]1CCCCO[C@@H](CN(C)C(=O)Nc2ccc(C(F)(F)F)cc2)[C@H](C)CN([C@@H](C)CO)C(=O)c2cc(NC(=O)Nc3ccc(F)cc3)ccc2O1	-3.3	.	.	.	.
CN(C)c1ccc(/C=N\Nc2ccccn2)cc1	-1.8	75.7*	-1.4	2.4	0.2
CCOc1ccc(C=NNc2ccc(S(=O)(=O)Nc3ccccc3C(=O)O)cc2[N+](=O)[O-])cc1	-2.8	14.2	5.2	1.6	.
COc1cc(/C=N/NC(=O)C(=O)NCc2cccnc2)ccc1O	-3.6	34.5*	0.4	0.2	0.7
CCC(=O)c1c[nH]c(C(=O)NCc2ccccc2OC)c1	-1.3	-3.9	-0.3	3.9	-2.0
CC(C)(C)c1nnc(N/N=C/c2cc(Br)ccc2O)n(N)c1=O	0.8	33.3*	-3.5	-1.1	2.8
O=c1[nH]cccc1-c1nc2ccccc2n1Cc1ccc(F)cc1	-0.8	13.9	-1.9	172.5*	2.2
COc1ccccc1C(=O)N/N=C/C(C)=C/c1ccccc1	2.8	32.2*	-3.0	-5.2	0.0
SMILES	BioA inh	GDH-TPI counter	FadD28 FP inh	Mtb FBA inh	SARS 3CLpro inh
COc1cccc(NC(=O)N2C[C@H](O)COC[C@@H]3O[C@H](CC(=O)NC4CCCC4)CC[C@H]32)c1	3.4	.	.	.	.
COC(=O)C1=CN(Cc2ccc(OC)c(OC)c2)C=C(C(=O)OC)C1c1cccc(OC)c1OC	6.7	10.8	-0.7	139.9*	-4.5
COC(=O)[C@H]1[C@H](CO)[C@H]2Cn3c(ccc(-c4ccncc4)c3=O)[C@H]2N1Cc1cccc(F)c1	6.1	.	.	.	.
CCOC(=O)c1c(NS(=O)(=O)Cc2ccccc2)sc2c1CCCC2	0.5	1.4	1.8	2.7	-0.2
C[C@H](CO)N1C[C@H](C)[C@H](CN(C)S(=O)(=O)c2cccc(F)c2)Oc2ncccc2C1=O	-5.0	.	.	.	.
O=C(NCC(F)(F)F)[C@@H]1[C@@H](CO)[C@@H]2Cn3c(ccc(-c4cccnc4)c3=O)[C@@H]2N1Cc1ccncc1	6.7	.	.	.	.
CC(=O)Oc1ccc2ccc(=O)oc2c1	-3.8	9.0	0.7	+	-1.5
COc1ccc(C(=O)NCC(=O)N2CCC3(CC2)NCCc2[nH]cnc23)cc1	-2.1	10.3	-0.4	3.5	6.5
C[C@@H]1CCCCO[C@@H](CN(C)C(=O)c2ccccc2)[C@@H](C)CN([C@@H](C)CO)C(=O)c2cc(NC(=O)Nc3ccccc3)ccc2O1	0.2	.	.	.	.
NC(=O)c1ccccc1NC(=O)Nc1cccc(Cl)c1	-0.3	-1.5	-4.2	3.8	5.7
CCC1(C)Cc2ccccc2-c2nc(NCCO)n(-c3ccccc3)c(=O)c21 (configuration not stated)	5.3	13.5	-0.8	176.1*	-2.6
COc1ccc(Oc2ccc(N/C=C3/CCCC3=O)cc2)cc1	-0.3	25.2	-3.8	-2.4	-0.3
CCNC(=O)C[C@@H]1CC[C@@H]2[C@H](COC[C@@H](O)CN2Cc2ccncc2)O1	-2.5	.	.	.	.
CNC[C@H]1OCCCC[C@H](C)Oc2ccc(NC(=O)NC(C)C)cc2C(=O)N([C@H](C)CO)C[C@@H]1C	-1.4	.	.	.	.
COCC(=O)N1CCCC(C(=O)c2ccc3c4c(cccc24)CC3)C1 (configuration not stated)	0.6	39.0*	-1.0	26.7	-4.4
COC(=O)c1nn(-c2ccc3c(c2)CCN3C(C)=O)cc1O	-1.5	19.1	0.9	195.1*	-2.1
Cc1cccc(C)c1NC(=S)N/N=C/c1ccc(C(=O)O)cc1	-1.6	45.0*	-3.2	4.9	0.8
COC(=O)CSC1=C(C#N)C(=O)NC(c2ccccc2)S1 (configuration not stated)	1.1	40.9*	-2.3	-6.6	3.0
CC(=O)N1CC=C2C(C#N)=C(N)C(C#N)(C#N)[C@H](c3ccoc3)[C@H]2C1	-2.7	12.0	0.8	12.9	-3.3
C#CCOc1c(Cl)cc(C2C3=C(CCCC3=O)N(CC(=O)O)C3=C2C(=O)CCC3)cc1OC	-0.5	15.5	-2.2	159.0*	3.5
N=c1c(C(=O)NC2CCCC2)cc2c(=O)n3ccccc3nc2n1C1CCCC1	-0.9	14.0	-1.9	122.7*	-2.6
CN1C(=O)c2cc(NC(=O)C3CCCC3)ccc2OC[C@@H]2O[C@@H](CC(=O)Nc3ccccc3)CC[C@@H]21	11.2	.	.	.	.
COc1ccc2c(c1)-c1ccccc1S(=O)(=O)N2C(C)=O	-2.7	13.4	2.0	30.7*	2.7
CCOC(=O)c1sc(=S)n(CC)c1NC(=O)C1CC1	-0.3	35.1*	-2.0	1.9	-6.2
Oc1ccc(/C=N/N=C/c2ccc(O)c(O)c2)cc1O	-0.6	43.1*	2.7	0.1	-3.1
O=C(Oc1ccc2ccc(=O)oc2c1)c1ccc([N+](=O)[O-])cc1	0.0	-2.4	-3.4	183.0*	-2.5
CNC[C@H]1Oc2ccc(NC(=O)NC(C)C)cc2CC(=O)N([C@H](C)CO)C[C@H]1C	1.3	.	.	.	.
